The source of these data is ChEMBL document CHEMBL1961873, “Compounds: GSK PKIS; Assays: Nanosyn kinase panel” (2012).

The term inhibition denotes the change of the read-out against control, counted positive when it falls.

The target in assay [1] is Sphingosine kinase 1 (Homo sapiens) (UniProt Q9NYA1). Particulars: at 1 µM.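 Also: mean SPHK1 inhibition value reported from the GSK PKIS kinase panel screen.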
In assay [2] the target is T1, Sphingosine kinase 2 (Homo sapiens) (UniProt Q9NRA0).
T1 sequence (whole entry): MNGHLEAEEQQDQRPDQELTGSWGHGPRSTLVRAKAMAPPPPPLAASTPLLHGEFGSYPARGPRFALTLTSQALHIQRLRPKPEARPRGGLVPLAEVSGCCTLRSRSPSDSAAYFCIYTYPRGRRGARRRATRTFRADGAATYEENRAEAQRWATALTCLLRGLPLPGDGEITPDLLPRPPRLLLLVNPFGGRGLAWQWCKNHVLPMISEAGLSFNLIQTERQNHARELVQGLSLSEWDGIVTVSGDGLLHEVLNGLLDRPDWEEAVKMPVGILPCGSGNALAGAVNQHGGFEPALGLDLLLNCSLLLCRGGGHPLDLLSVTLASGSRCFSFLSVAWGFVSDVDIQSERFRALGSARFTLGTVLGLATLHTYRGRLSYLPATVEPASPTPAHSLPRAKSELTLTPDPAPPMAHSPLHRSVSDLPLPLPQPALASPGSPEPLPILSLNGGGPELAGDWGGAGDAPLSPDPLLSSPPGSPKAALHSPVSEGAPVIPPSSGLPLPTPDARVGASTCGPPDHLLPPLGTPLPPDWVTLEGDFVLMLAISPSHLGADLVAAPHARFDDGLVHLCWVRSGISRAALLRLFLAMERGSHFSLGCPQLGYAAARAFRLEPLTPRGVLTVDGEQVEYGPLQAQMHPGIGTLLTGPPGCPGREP
Particulars: at 0.1 µM.

For assay [3], the target named is T1, Sphingosine kinase 2 (Homo sapiens). Particulars: at 1 µM.
For assay [4], the target named is Casein kinase II subunit alpha (Homo sapiens) (UniProt P68400). Particulars: at 0.1 µM.
For assay [5] the target is unchanged. Particulars: at 1 µM.
Assay [6] concerns the target T2, Inhibitor of nuclear factor kappa-B kinase subunit alpha (Homo sapiens) (UniProt O15111).
T2 sequence (whole entry): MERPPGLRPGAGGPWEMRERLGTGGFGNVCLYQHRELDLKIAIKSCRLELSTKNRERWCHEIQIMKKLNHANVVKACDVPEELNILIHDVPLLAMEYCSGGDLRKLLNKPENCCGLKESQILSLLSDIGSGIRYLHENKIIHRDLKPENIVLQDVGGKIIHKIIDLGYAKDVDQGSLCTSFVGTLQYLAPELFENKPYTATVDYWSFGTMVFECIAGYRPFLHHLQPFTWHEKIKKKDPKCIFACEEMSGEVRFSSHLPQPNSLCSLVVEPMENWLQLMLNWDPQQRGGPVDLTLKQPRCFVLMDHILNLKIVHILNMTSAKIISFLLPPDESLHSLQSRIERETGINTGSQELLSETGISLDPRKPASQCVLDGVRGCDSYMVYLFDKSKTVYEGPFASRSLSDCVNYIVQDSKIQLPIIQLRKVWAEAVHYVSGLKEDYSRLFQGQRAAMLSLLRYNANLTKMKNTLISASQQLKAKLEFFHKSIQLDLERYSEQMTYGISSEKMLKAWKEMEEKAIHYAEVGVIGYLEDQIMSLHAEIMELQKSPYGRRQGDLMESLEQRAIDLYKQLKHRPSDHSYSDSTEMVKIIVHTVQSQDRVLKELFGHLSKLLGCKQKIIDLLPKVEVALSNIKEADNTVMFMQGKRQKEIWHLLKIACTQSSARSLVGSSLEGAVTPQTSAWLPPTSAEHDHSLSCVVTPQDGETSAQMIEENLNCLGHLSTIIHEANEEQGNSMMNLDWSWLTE
Particulars: at 0.1 µM.

Assay [7] deals with T2, Inhibitor of nuclear factor kappa-B kinase subunit alpha (Homo sapiens). Particulars: at 1 µM.
Assay [8] addresses T3, Inhibitor of nuclear factor kappa-B kinase subunit beta (Homo sapiens) (UniProt O14920).
T3 sequence (whole entry): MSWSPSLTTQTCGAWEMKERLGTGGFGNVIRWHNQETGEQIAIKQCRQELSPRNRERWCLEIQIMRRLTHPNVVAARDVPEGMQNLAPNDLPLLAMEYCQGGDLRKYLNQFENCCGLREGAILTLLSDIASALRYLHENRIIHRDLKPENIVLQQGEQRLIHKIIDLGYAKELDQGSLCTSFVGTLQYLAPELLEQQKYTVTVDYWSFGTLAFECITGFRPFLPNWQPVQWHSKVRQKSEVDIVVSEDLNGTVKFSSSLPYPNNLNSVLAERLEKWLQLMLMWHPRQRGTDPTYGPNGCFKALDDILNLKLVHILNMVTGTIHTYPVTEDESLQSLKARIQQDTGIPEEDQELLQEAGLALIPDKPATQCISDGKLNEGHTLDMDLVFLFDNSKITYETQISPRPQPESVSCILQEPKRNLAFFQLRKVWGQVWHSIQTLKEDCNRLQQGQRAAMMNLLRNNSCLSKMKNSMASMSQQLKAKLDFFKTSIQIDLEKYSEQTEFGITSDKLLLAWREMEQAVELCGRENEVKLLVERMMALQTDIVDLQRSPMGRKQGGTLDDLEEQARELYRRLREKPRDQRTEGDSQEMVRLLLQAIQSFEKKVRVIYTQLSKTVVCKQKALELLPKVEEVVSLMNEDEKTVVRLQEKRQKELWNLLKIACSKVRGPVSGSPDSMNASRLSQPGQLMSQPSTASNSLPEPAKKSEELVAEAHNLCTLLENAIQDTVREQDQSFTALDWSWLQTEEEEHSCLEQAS
Particulars: at 0.1 µM.

Assay [9] deals with T3, Inhibitor of nuclear factor kappa-B kinase subunit beta (Homo sapiens). Particulars: at 1 µM.
The target in assay [10] is T4, Inhibitor of nuclear factor kappa-B kinase subunit epsilon (Homo sapiens) (UniProt Q14164).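 Also: mean inhibition of IKKε reported, from the GSK PKIS dataset.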
T4 sequence (whole entry): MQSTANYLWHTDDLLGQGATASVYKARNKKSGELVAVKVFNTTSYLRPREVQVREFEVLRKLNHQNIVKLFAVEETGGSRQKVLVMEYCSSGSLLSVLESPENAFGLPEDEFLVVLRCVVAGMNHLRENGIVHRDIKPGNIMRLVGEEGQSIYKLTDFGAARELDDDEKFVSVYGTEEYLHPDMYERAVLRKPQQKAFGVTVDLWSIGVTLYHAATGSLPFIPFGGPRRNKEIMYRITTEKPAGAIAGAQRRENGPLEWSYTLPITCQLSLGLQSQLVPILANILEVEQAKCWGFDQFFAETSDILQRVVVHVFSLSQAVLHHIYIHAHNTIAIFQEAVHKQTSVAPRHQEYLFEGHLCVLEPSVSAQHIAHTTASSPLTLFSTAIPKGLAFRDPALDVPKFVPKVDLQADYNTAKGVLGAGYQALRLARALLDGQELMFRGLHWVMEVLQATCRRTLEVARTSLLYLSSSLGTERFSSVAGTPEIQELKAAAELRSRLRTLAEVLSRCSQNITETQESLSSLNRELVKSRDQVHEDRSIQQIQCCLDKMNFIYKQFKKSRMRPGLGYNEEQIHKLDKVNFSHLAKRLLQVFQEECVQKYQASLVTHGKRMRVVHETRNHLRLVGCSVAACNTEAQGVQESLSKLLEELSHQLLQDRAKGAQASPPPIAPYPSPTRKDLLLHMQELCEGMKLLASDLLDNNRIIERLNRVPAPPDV
Particulars: at 0.1 µM.

The structures appear in SMILES notation.

Sequence of Casein kinase II subunit alpha (Homo sapiens) (P68400 whole entry, looked up): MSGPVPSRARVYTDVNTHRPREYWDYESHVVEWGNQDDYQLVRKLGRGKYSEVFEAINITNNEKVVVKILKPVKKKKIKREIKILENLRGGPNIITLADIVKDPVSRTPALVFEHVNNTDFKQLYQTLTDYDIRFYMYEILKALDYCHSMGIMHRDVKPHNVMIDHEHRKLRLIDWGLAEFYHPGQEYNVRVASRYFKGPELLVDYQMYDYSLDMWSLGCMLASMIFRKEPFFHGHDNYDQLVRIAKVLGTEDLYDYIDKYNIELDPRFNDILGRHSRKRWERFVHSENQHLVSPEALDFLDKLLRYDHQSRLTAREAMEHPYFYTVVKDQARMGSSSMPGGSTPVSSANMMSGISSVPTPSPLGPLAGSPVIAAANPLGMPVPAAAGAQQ
Sequence of Sphingosine kinase 1 (Homo sapiens) (Q9NYA1 whole entry): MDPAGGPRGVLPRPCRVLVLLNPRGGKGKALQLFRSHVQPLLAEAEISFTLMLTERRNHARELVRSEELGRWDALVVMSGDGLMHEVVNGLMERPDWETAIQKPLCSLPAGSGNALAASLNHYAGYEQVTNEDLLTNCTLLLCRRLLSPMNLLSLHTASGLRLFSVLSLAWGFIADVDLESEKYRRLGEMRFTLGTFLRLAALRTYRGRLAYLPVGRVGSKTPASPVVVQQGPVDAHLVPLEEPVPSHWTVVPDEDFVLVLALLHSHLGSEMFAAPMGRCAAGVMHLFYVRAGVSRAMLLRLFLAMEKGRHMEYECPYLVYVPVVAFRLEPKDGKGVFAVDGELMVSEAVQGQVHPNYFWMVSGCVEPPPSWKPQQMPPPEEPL

`CC(=O)Nc1cccc(C#Cc2cncnc2Nc2ccc(OCc3cccc(F)c3)c(Cl)c2)c1`: the inhibition in assay [1] was -1.15%; in [2], -0.41%; in [3], -2.47%; in assay [4] it was -0.51%; in assay [5] it was -4.66%; in assay [6], 3.13%. Besides, the inhibition in assay [7] is -2.41%; in assay [8] it was 2.6%; in [9], -1.07%; in assay [10], 0.8%.
With `COc1ccc(CNC(=O)c2ccc(-c3cc(-c4nnc(C)o4)ccc3C)cc2)cc1`, the inhibition in assay [1] was -0.2%; in [2] it was 1.04%; in assay [3], 0.14%; in assay [4] it was 6.07%; in assay [5], 16.4%; in assay [6] it was 2%. Moreover, the inhibition worked out at 7.25% in [7], 1.12% in [8], 4.56% in assay [9] and 5.88% in assay [10].
`CCCN(CCS(C)(=O)=O)Cc1ccc(-c2ccc3ncnc(Nc4ccc(OCc5cccc(F)c5)c(Cl)c4)c3c2)o1`: the inhibition is 0.07% in assay [1]; 0.75% in assay [2]; 0.76% in assay [3]; 4.77% in [4]; 9.35% in assay [5]; 3.79% in assay [6]. Also, the inhibition in assay [7] stood at 2.86%; in assay [8] it was 0.53%; in [9], 0.26%; in assay [10] it was 2.17%.
Consider `c1ccc(-c2nc3n(c2-c2ccc4c(c2)OCO4)CCC3)nc1`, for which the inhibition in assay [1] is 0.44%; in assay [2] it was -0.36%; in assay [3], 0%; in assay [4] it was 0.8%; in [5], 1.12%; in [6], 0.69%. Moreover, the inhibition in [7] was -5.83%; in assay [8], 3.06%; in assay [9], -0.72%; in assay [10] it was 1.33%.
In the case of `Nc1ncc(-c2cccc(S(N)(=O)=O)c2)c2scc(-c3ccc(F)c(Cl)c3)c12`, the inhibition in [1] is -4.57%; in assay [2] it was -1.05%; in assay [3], 0.43%; in assay [4], 9.52%; in assay [5], 3.4%; in assay [6], -2.46%. Besides, the inhibition in assay [7] is -3.58%; in assay [8] it was 3%; in assay [9], 5.65%; in assay [10], 7.15%.
In the case of `Cc1cccc(Nc2ncc(-c3ccccc3)o2)c1`, the inhibition in assay [1] was 3.75%; in assay [2], 0.62%; in assay [3], -1.72%; in assay [4], 4.16%; in assay [5], 3.49%; in assay [6], 3.87%. For the same compound, the inhibition in assay [7] turned out to be 7.95%; in [8], 4.82%; in assay [9] it was 5.08%; in assay [10], 5.18%.
Take `CCn1c(-c2nonc2N)nc2ccccc21`: the inhibition in [1] was 1.74%; in [2], 13.1%; in assay [3] it was -0.24%; in assay [4] it was 0.89%; in assay [5], -1.31%; in assay [6], -3.92%. Besides, the inhibition in assay [7] was -1.19%; in [8], 2.35%; in [9], -1%; in assay [10] it was 2.9%.
For the compound `N#Cc1c(NC(=O)CN2CCOCC2)sc2c1CCCC2`, the inhibition in [1] is -2.59%; in [2] it was 1.39%; in assay [3] it was -0.6%; in assay [4], 6.02%; in assay [5], 10.9%; in assay [6], 6.78%. Further, the inhibition stood at 6.16% in assay [7], 4.25% in assay [8], 5.09% in assay [9] and 9.02% in assay [10].
In the case of `COC(=O)Nc1nc2ccc(Oc3ccc(NC(=O)Nc4cccc(Cl)c4)cc3)cc2[nH]1`, the inhibition in assay [1] was -0.57%; in assay [2], 0%; in [3], 0%; in assay [4], 4.68%; in [5] it was 1.84%; in [6] it was -0.79%. The inhibition in [7] is 6.02%; in assay [8] it was -0.04%; in [9] it was 1.06%; in assay [10], 4.59%.
